# Measurements from the supplement of paper PMC3545927.
# The list shows a part of the results. The hit rate among all sequences tested is not known here.
# Target: furin, P09958
# Assay: furin cleavage Z-score vs untreated control; higher = more cleavage, active = 3.5 or more, inactive = 1 or less, 8 variable residues between constant flanks
# Summary of the method: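 Peptides 8 residues long, fused to a cDNA oligonucleotide, were fixed to magnetic beads by the N-terminus and exposed to purified furin. The 0.01 ml reactions contained 50 mM HEPES pH 7.5 with CaCl2 and NaCl at 1:10 enzyme:substrate and ran 7.5, 15 or 30 min. For the cleavage Z-score, log counts of sequenced released DNA were compared with furin-free reactions, lowess-adjusted and scaled by median absolute deviation.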
# Sequence of furin, P09958 (P09958 whole entry): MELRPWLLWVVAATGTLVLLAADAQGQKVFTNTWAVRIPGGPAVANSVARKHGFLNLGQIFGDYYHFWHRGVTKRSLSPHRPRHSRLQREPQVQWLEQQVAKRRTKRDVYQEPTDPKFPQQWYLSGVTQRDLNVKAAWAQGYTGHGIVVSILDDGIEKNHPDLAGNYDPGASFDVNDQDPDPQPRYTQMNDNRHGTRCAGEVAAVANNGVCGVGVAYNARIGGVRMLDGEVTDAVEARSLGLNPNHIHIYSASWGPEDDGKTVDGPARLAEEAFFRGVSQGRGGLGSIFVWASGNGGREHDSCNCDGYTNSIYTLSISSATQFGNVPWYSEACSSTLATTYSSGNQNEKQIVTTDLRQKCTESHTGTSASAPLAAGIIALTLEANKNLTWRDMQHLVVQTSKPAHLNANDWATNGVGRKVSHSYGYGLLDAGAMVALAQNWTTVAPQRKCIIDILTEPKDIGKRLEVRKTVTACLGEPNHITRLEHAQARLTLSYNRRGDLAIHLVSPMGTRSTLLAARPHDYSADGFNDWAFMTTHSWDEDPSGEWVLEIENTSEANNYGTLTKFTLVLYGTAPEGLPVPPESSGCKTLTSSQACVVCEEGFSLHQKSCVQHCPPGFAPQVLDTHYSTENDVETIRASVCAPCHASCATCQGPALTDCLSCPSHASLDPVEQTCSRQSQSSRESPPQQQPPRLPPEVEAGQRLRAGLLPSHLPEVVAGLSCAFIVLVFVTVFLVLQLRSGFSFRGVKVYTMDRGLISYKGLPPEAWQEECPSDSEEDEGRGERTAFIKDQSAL
Sequence,furin cleavage Z-score (7.5 min),furin cleavage Z-score (15 min),furin cleavage Z-score (30 min)
CALLLLLALPAGNASASA [HC559],-0.496 (inactive),-0.0246 (inactive),-1.1 (inactive)
CATDPCSGSWAGNASASA [HC1851],-1.13 (inactive),-1.19 (inactive),-1.08 (inactive)
CAAILDMIAGAGNASASA [HC332],0.577 (inactive),0.516 (inactive),-0.84 (inactive)
CASKAHGIDPAGNASASA [HC795],-1.17 (inactive),-1.03 (inactive),1.13
CASKSLSKRSAGNASASA [FS-721],8.05 (active),10.1 (active),6.73 (active)
CATVPCSGSWAGNASASA [HC1850],-0.242 (inactive),-1.82 (inactive),-1.24 (inactive)
CATDALMTGYAGNASASA [HC879],0.343 (inactive),0.0305 (inactive),0.976 (inactive)
CAPPDSDAESAGNASASA [HC1349],-1.81 (inactive),-1.84 (inactive),-0.313 (inactive)
CARKDRRKKGAGNASASA [FS-2035],0.369 (inactive),0.879 (inactive),1.04
CARHYRPTGYAGNASASA [FS-2682],-1.08 (inactive),-0.433 (inactive),-0.26 (inactive)
CARKRRIVSGAGNASASA [FS-2348],-0.706 (inactive),0.0646 (inactive),-1.35 (inactive)
CARKRRGTGYAGNASASA [FS-2565],9.5 (active),11.3 (active),9.57 (active)
CARKRREAESAGNASASA [FS-2972],12 (active),12.2 (active),8.7 (active)
CARKRRSIRYAGNASASA [FS-2975],8.7 (active),10.2 (active),9.27 (active)
CARKRRGTKGAGNASASA [FS-1959],8.4 (active),9.53 (active),8.24 (active)
CAVVCESMSYAGNASASA [HC93],1.27,1.17,0.112 (inactive)
CAGLPVCQDHAGNASASA [HC934],-1.12 (inactive),-0.715 (inactive),-0.789 (inactive)
CAMEECSQHVAGNASASA [HC1770],0.37 (inactive),-0.816 (inactive),0.885 (inactive)
CAGLAGAAIGAGNASASA [HC1077],0.0949 (inactive),-0.583 (inactive),-1.05 (inactive)
CATTPCSGSRAGNASASA [HC1933],-1.1 (inactive),1.02,0.7 (inactive)
CAEWVVCCSMAGNASASA [HC2128],-0.594 (inactive),0.0553 (inactive),0.122 (inactive)
CARKRRTGFGAGNASASA [FS-2978],-1.31 (inactive),1.08,1.25
